Among the data in PubChem BioAssay (EPA / NIEHS) are outcome and AC50 values, retold here.

Inconclusive results are not listed. The source made the active and inactive calls. The calls were made as follows, unless noted: active = hit-call score of the fitted dose curve at least 0.9, where 1 is the maximum; inconclusive = response in the unintended direction; inactive = score below 0.9.

Broadly, the AC50 is the midpoint of the concentration-response curve, whichever way the signal moves.

Assay [1] addresses Cellular tumor antigen p53 (Homo sapiens) (UniProt P04637). The assay is described as follows: TOX21_p53_BLA_p2_ratio: Tox21 HCT-116 p53 Agonism Beta-lactamase Assay, Ratio, Phase 2 (AID 2283592). An outline of the steps: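 In this cell-based reporter format, HCT116 cells were dosed with chemicals delivered from DMSO by 217-fold dilution and incubated 16 h at 37C. Emission at 460 and 530 nm after 2 h CCF4-AM loading provided the ratio, fitted upward versus DMSO.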

Assay [2] has the same target. Put plainly: TOX21_p53_BLA_p3_ratio: Tox21 HCT-116 p53 Agonism Beta-lactamase Assay, Ratio, Phase 3 (AID 2283596). In short, it runs like this: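 HCT116 p53-bla cells (4000/well) given compound in DMSO (217-fold dilution) after 5 h, incubated 16 h at 37C. CCF4-AM substrate 2 h at room temperature; 460/530 nm emission ratio, gain fitted against DMSO.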
The target is the same in assay [3]. The assay is described as follows: TOX21_p53_BLA_p5_ratio: Tox21 HCT-116 p53 Agonism Beta-lactamase Assay, Ratio, Phase 5 (AID 2283599). An outline of the steps: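 Beta-lactamase reporter ratio (blue 460 nm over green 530 nm, 405 nm excitation) after 2 h CCF4-AM loading, in HCT-116 cells exposed 16 h at 37 C to compounds pinned at 217-fold dilution. Increases relative to DMSO baseline scored.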

For assay [4] the target is unchanged. The assay is described as follows: TOX21_p53_BLA_p4_ratio: Tox21 HCT-116 p53 Agonism Beta-lactamase Assay, Ratio, Phase 4 (AID 2283601). In short, it runs like this:
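Signal is the blue/green (460nm/530nm) ratio of cleaved versus uncleaved CCF4-AM substrate, read after 2 h substrate loading. Cells were HCT116 carrying the p53-responsive beta-lactamase reporter, dosed 16 h at 37C, 5% CO2; CellTiter-Glo measured in parallel.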

The target of assay [5] is PGR (gene 5241) (UniProt P06401). Put plainly: TOX21_PR_BLA_Followup_Agonist_ratio: Tox21 HEK293 Progesterone Receptor (PR) Agonism Beta-lactamase Follow-Up Assay, Ratio (AID 2283933). An outline of the steps:
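HEK293T PR-UAS-bla, 2% CS-FBS; 6 hr preincubation, cpd/DMSO pinned, 16 hr 37C/5% CO2; LiveBLAzer B/G 2 hr RT; FRET ch2/ch1 ratio, agonist direction vs DMSO. Viability by CellTiter-Glo in same wells.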

For assay [6] the target is unchanged. The assay is described as follows: TOX21_PR_BLA_Followup_Antagonist_ratio: Tox21 HEK293 Progesterone Receptor (PR) Antagonism Beta-lactamase Follow-Up Assay, Ratio (AID 2283934). In short, it runs like this: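 HEK293T PR-UAS-bla, 2% CS-FBS; 6 hr plating, then cpd + R5020 (1 nM final), 16 hr 37C/5% CO2. B/G FRET substrate 2 h RT. Ratio ch2/ch1 vs DMSO; CellTiter-Glo viability multiplexed, autofluorescence checked.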

Assay [7] shares this target. Put plainly: TOX21_PR_LUC_Followup_Agonist: Tox21 HEK293 Progesterone Receptor (PR) Agonism Luciferase Follow-Up Assay (AID 2283937; active = hit-call score of the fitted dose curve at least 0.9, where 1 is the maximum; inactive = score below 0.9). In short, it runs like this:
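Cells: HEK293-PR-A-luc, 3,000/well, 10% charcoal-stripped FBS assay medium. Compound added after 5 h; 16 h, 37C, 0% CO2. ONE-Glo luciferase, luminescence. Positive fit vs DMSO.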

Assay [8] shares this target. The assay is described as follows: TOX21_PR_LUC_Followup_Antagonist: Tox21 HEK293 Progesterone Receptor (PR) Antagonism Luciferase Follow-Up Assay (AID 2283938).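 Also: curve fitted upward as signal gain over DMSO baseline despite antagonist label.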 An outline of the steps:
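Luminescence from ONE-Glo reagent, measured after 30 min at room temperature, served as readout. Cells (HEK293 carrying PR-A-luc) had been treated 16 h at 37C with DMSO-dissolved compounds. Activity was fitted against DMSO controls.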

Assay [9] is described as follows: TOX21_TRB_BLA_Antagonist_Followup_viability: Viability Assessment in the Tox21 Thyroid Hormone Receptor beta Antagonism Beta-lactamase (BLA) Follow-Up Assay (AID 2283961). In short, it runs like this:
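Viability read as CellTiter-Glo ATP luminescence (loss of signal = cytotoxicity) in the same plates as the TRβ-bla readout. TRβ-LBD/GAL4 UAS-bla HEK293T cells were exposed to compounds, 11 concentrations in triplicate, for 18 h at 37C/5% CO2.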

Assay [10] is described as follows: TOX21_TR_RXR_BLA_Antagonist_Followup_viability: Viability Assessment in the Tox21 Thyroid Hormone Receptor beta Retinoid X Receptor alpha (RXRa) Antagonism Beta-lactamase (BLA) Follow-Up Assay (AID 2283979). In short, it runs like this:
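Follow-up compounds (11 concentrations, triplicate) were incubated 16 h at 37C/5% CO2 with HEK293T RXRa-bla cells seeded at 2,500/well in charcoal-stripped-serum medium. ATP content by CellTiter-Glo luminescence gave viability; curves fitted in both directions against DMSO.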

Assay [11] is described as follows: TOX21_p53_BLA_p5_viability: Viability Assessment in the Tox21 HCT-116 p53 Agonism Beta-lactamase Assay, Phase 5 (AID 2283600). An outline of the steps:
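Compounds, pinned from DMSO at 217-fold dilution, were left on the cells for 16 h. The viability endpoint was ATP content measured by CellTiter-Glo luminescence, where falling signal reflects cytotoxicity.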

The nature of assay [12]: STM_H9_OrnCyssISnorm_ratio: Stemina devTOX quickPredict H9 human embryonic stem cell (hESC)-based Assay for Ornithine (ORN):Cystine (CYSS) Ratio (AID 2283714). An outline of the steps: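 Steps: H9 hESCs in pluripotent state dosed 72h, medium plus compound renewed every 24h; conditioned medium from the final 24h deproteinized in 40% acetonitrile; ORN and CYSS quantified by UPLC-HRMS with C13 spike-ins; ratio relative to vehicle.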

Assay [13] in a line: CCTE_Harrill_HTTr_Viability_MCF7: CCTE's 6-hour Cell Viability Assessment for the High-Throughput Transcriptomics (HTTr) Platform, in MCF-7 cells cultured in DMEM + 10% fetal bovine serum, Harrill Lab (AID 2284010; active = hit-call score of the fitted dose curve at least 0.9, where 1 is the maximum; inactive = score below 0.9). An outline of the steps:
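Cells were dosed with chemicals in an eight-point dilution series, imaged 6 hours later for propidium iodide uptake, and the endpoint was analyzed by bidirectional fitting against DMSO as negative control.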

Assay [14] in a line: CCTE_Harrill_HTTr_Apoptosis_MCF7: CCTE's 6-hour Apoptosis Assessment for the High-Throughput Transcriptomics (HTTr) Platform, in MCF-7 cells cultured in DMEM + 10% fetal bovine serum, Harrill Lab (AID 2284011; active = hit-call score of the fitted dose curve at least 0.9, where 1 is the maximum; inactive = score below 0.9). In short, it runs like this: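 Read-out: CellEvent Caspase 3/7 Green signal by high content imaging, gain-of-signal indicating apoptosis. MCF-7 cells, DMEM + 10% FBS, eight-point dilution series, 6 h exposure. Curves fitted bidirectionally relative to DMSO negative control.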

Assay [15] can be described thus: CCTE_Harrill_HTTr_CellCount_MCF7: CCTE's Cell Proliferation Assessment for the High-Throughput Transcriptomics (HTTr) Platform, Harrill Lab (AID 2284012).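 Also: cells exposed to compound for six hours; intended direction is loss of nuclei count meaning fewer cells.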 In short, it runs like this: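 Chemicals in eight-point dilution series are added to MCF-7 cells for six hours, nuclei are stained with Hoechst and imaged, and per-well nuclei counts are fitted in both directions relative to DMSO controls.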

Sequence of Cellular tumor antigen p53 (Homo sapiens) (P04637 whole entry, looked up): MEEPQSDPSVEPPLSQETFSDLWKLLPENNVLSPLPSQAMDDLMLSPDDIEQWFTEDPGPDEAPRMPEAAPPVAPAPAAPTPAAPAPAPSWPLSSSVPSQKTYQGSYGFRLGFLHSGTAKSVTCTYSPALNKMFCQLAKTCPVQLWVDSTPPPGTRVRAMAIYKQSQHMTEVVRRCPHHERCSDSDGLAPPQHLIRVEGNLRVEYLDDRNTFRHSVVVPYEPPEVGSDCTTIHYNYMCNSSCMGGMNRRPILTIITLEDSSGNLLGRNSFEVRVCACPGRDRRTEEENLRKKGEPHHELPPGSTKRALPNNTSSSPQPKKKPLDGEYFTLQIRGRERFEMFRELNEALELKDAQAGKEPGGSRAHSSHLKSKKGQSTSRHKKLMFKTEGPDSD
Sequence of PGR (gene 5241) (P06401 whole entry, looked up): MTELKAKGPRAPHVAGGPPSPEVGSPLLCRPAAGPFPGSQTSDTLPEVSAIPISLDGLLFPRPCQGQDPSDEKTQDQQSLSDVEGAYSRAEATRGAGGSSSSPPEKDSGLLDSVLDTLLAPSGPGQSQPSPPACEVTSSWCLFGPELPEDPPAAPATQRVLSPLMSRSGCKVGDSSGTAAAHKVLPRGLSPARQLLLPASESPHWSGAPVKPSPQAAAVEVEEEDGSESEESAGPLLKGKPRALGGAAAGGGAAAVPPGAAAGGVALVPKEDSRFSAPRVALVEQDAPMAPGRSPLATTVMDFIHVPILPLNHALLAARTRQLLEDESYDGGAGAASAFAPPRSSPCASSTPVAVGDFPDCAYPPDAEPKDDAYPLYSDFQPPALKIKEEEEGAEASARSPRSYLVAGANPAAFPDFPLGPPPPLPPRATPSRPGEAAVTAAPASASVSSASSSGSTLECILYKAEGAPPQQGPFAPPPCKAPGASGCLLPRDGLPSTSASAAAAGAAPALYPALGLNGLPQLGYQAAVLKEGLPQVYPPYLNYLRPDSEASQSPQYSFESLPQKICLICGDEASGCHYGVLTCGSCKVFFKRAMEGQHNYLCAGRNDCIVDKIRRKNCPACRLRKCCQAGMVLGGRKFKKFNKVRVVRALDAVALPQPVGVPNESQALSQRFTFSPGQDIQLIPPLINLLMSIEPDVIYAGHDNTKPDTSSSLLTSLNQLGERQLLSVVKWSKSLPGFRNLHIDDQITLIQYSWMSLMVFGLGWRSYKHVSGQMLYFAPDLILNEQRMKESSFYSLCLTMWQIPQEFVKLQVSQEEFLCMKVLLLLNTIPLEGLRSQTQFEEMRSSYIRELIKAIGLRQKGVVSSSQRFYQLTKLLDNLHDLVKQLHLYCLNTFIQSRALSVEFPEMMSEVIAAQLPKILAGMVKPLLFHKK

Consider `CNCC(=O)N[C@@H](CCCN=C(N)N)C(=O)N[C@H](C(=O)N[C@@H](Cc1ccc(O)cc1)C(=O)N[C@H](C(=O)N[C@@H](Cc1cnc[nH]1)C(=O)N1CCC[C@H]1C(=O)N[C@@H](C)C(=O)O)C(C)C)C(C)C`, for which the outcome in [1], in assay [2], in assay [3] and in assay [4] was inactive.

As for `CCOC(=O)C1=C(C)NC(C)=C(C(=O)OC)C1c1cccc(Cl)c1Cl` (stereo unspecified), the outcome (in [1]; in [2]; in assay [3]; in assay [4]; with PGR (gene 5241) [5]; in the assay with PGR (gene 5241) [7]) was inactive. Also, the AC50 is 14.7 µM (active) in the assay with PGR (gene 5241) [6] and 13.4 µM (active) in the assay with PGR (gene 5241) [8].

Consider `CCOC(=O)C1=C[C@]2(CC)CCCN3CCc4c(n1c1ccccc41)[C@@H]32`, for which the outcome in [1], in assay [2], in [3], in assay [4], in assay [9] and in [10] was inactive.

As for `COC(=O)Nc1nc2ccc(C(=O)c3cccs3)cc2[nH]1`, the AC50 in assay [1] was 0.0943 µM (active); in assay [2], 0.0458 µM (active). Further, the molecule was called inactive in assay [11].

Take `O=C(c1ccccc1)C1(O)CCCCC1`: the outcome in assay [1], in assay [2], in assay [3], in assay [4], in assay [12] and in assay [13] was inactive. Besides, the result in assay [14] and in [15] was inactive.

Turning to `CC1(C)S[C@@H]2[C@H](NC(=O)C(C(=O)Oc3ccc4c(c3)CCC4)c3ccccc3)C(=O)N2[C@H]1C(=O)O` (stereo partly specified), the outcome in assay [1], in assay [2], in [3] and in assay [4] was inactive.

On to `CCCCCO`, for which the outcome in assay [1], in assay [2] and in assay [4] was inactive.

Consider `O=c1[nH][nH]c2ccccc12`, for which the result in [1], in [2] and in assay [4] was inactive.

With `NS(=O)(=O)c1cc2c(cc1Cl)NC(Cc1ccccc1)NS2(=O)=O` (stereo unspecified), the outcome in assay [1], in [2], in assay [11] and in assay [4] was inactive.

Turning to `COc1ccc(CN(CCN(C)C)c2ncccn2)cc1`, the result in assay [1], in [2] and in assay [4] was inactive.

Turning to `Nc1nc(N)nc(-c2cc(Cl)ccc2Cl)n1`, the result in [1], in assay [2] and in assay [4] was inactive.

As for `CC(=O)NC[C@H]1CN(c2ccc(N3CCOCC3)c(F)c2)C(=O)O1`, the outcome in assay [1], in assay [2], in [3] and in assay [4] was inactive.

For `Cc1cc(OI)c(C(C)C)cc1-c1cc(C(C)C)c(OI)cc1C`, the result in [1], in assay [2] and in [4] was inactive.

As to `O=C1c2ccccc2C(=O)C1c1ccccc1`, the outcome in assay [1], in [2], in [3] and in assay [4] was inactive.

`O=Cc1ccc(F)c(Br)c1`: the outcome in assay [1], in assay [2], in [3] and in assay [4] was inactive.

For the molecule `N=C(N)c1ccccc1`, the result in assay [1], in assay [2], in assay [11] and in assay [4] was inactive.

In the case of `O=C(O)CC(=O)O`, the result in assay [1], in [2] and in assay [4] was inactive.
